{"source": "PubChem BioAssay AID624483", "about": "(NMMLSC, 2012)", "note": "Out of some 360,000 compounds screened, about 11,000 (3.1%) were called active. Another 2% or so got no clear call; they are omitted. This is one part of a sample in which actives are shown more often than they occur. Values without a mark were called inactive. No stated cut-off is given here; in the data, active means fluorescence intensity above about 16000; inconclusive means no clear call, values can overlap the other calls; inactive means below that."}
{"assay": "counter-screen for toxin protease inhibitors: compound fluorescence, primary screen, artefact control for toxin protease inhibitor project, biochemical, multiplex microsphere, HTS (AID 624483)", "conditions": "compound autofluorescence counterscreen, microsphere flow cytometry; stronger effect = higher value"}
{"smiles": "O=C(CN(C(=O)c1nsc(Cl)c1Cl)c1cccc(F)c1)NC1CCCC1", "fluorescence intensity": 4350}
{"smiles": "CC(=O)NC(c1cccs1)c1cc(Br)c2cccnc2c1O", "note": "(centres undefined)", "fluorescence intensity": 3590}
{"smiles": "COc1ccc(C2OC(CCc3ccccc3)Cc3[nH]c(=S)[nH]c(=O)c32)cc1", "note": "(centres undefined)", "fluorescence intensity": 5590}
{"smiles": "COc1ccc(N2CCN(CCNC(=O)Nc3cc(Cl)ccc3Cl)CC2)cc1", "fluorescence intensity": 3500}
{"smiles": "Cc1ccc(S(=O)(=O)N2CCCC(C(=O)N3CCN(C)CC3)C2)cc1", "note": "(centres undefined)", "fluorescence intensity": 5490}
{"smiles": "COC(=O)c1ccc(CSc2nncn2C)cc1", "fluorescence intensity": 11000}
{"smiles": "CCCC(C)n1[nH]c(=O)c2c1NC(=O)CSC2c1ccc(OC)c(OC)c1", "note": "(centres undefined)", "fluorescence intensity": "20600 (active)"}
{"smiles": "O=C(c1cccc(F)c1)N1CCN(c2ccc([N+](=O)[O-])c3cccnc23)CC1", "fluorescence intensity": 3360}
{"smiles": "CCCc1nc2oc3c(=O)[nH]cnc3c2c2c1COC(C)(C)C2", "fluorescence intensity": 3850}
{"smiles": "Cc1ccc(C(=O)N2CCCC2)c(F)c1F", "fluorescence intensity": "24700 (active)"}
{"smiles": "COc1ccc(NC(=O)COC(=O)c2n[nH]c3ccccc23)c(OC)c1", "fluorescence intensity": 5180}
{"smiles": "O=C(CC(c1ccccc1)c1ccccc1)NCC(O)c1ccc([N+](=O)[O-])cc1", "note": "(centres undefined)", "fluorescence intensity": 3190}
{"smiles": "COc1ccc(Cn2c(=O)oc3ccccc32)cc1", "fluorescence intensity": 2890}
{"smiles": "CCOc1ccccc1NC(=O)c1cccnc1", "fluorescence intensity": 3020}
{"smiles": "COc1ccccc1CNC(=O)C1CCN(c2nc3ccccc3o2)CC1", "fluorescence intensity": "21300 (active)"}
{"smiles": "Cc1oc(-c2ccccc2Cl)[n+]([O-])c1C", "fluorescence intensity": "25200 (active)"}
{"smiles": "Cc1ccc(S(=O)(=O)N2CCN(C)CC2)cc1", "fluorescence intensity": 4010}
{"smiles": "O=C(CN1C(=O)NC(Cc2ccccc2)(Cc2ccccc2)C1=O)NCC1CCCCC1", "fluorescence intensity": "20200 (active)"}
{"smiles": "Cc1cc2oc3ccc(NCCC4CCCN4C)cc3c(=O)c2cc1C", "note": "(centres undefined)", "fluorescence intensity": 5120}
{"smiles": "CCc1nc2c(OCC(=O)C(C)(C)C)cccn2c1N(C)C(=O)c1ccccc1F", "fluorescence intensity": 3600}
{"smiles": "Cc1ccc(Cc2c(-c3ccc(Cl)cc3)nc3c4ccccc4ccn23)cc1", "fluorescence intensity": 4990}
{"smiles": "COc1cccc(CN2C(=O)CCC2(C)C(=O)NC2CCCCCC2)c1", "note": "(centres undefined)", "fluorescence intensity": "21300 (active)"}
{"smiles": "COc1ccc(CCN(C(=O)COc2ccccc2)c2nc(-c3ccccc3)cs2)cc1OC", "fluorescence intensity": "21300 (active)"}
{"smiles": "O=C(COC(=O)c1ncc(Cl)c(Cl)c1Cl)NNC(=O)c1ccccc1", "fluorescence intensity": 4100}
{"smiles": "Cc1c(C(=O)NNC(=O)c2ccncc2)oc2ccccc12", "fluorescence intensity": 6810}
{"smiles": "NC(=O)Cc1ccc2sc(-c3ccccc3)nc2c1", "fluorescence intensity": 2610}
{"smiles": "O=C(Nc1ccccc1)c1ccccc1Br", "fluorescence intensity": 3570}
{"smiles": "Cn1cccc1Cc1nnc(SCC(=O)NCCc2ccccc2)n1-c1ccc(F)cc1", "fluorescence intensity": 5310}
{"smiles": "Brc1ccc(-c2nnc(-c3ccccc3)o2)o1", "fluorescence intensity": "24200 (active)"}
{"smiles": "N=C1c2ccccc2-c2ccccc21", "fluorescence intensity": 3590}
{"smiles": "Cc1ccc(CNC(=O)c2cc(-c3ccccc3C)n(CC3CC(c4cccc([N+](=O)[O-])c4)=NO3)n2)cc1", "note": "(centres undefined)", "fluorescence intensity": 4220}
{"smiles": "Cc1ccc2nc(-c3ccc(NC(=O)c4cccnc4)cc3)oc2c1", "fluorescence intensity": 4480}
{"smiles": "CC(C)(C)NC(=O)COc1ccc(CNc2ccc3[nH]c(=O)[nH]c3c2)cc1", "fluorescence intensity": "22600 (active)"}
{"smiles": "COc1cc(OC)cc(C2=Cc3ccccc3C(CC(=O)c3ccco3)N2c2ccc(-c3cnc(OC)nc3)cc2)c1", "note": "(centres undefined)", "fluorescence intensity": 5230}
{"smiles": "CCCC/S(C)=N/S(=O)(=O)c1ccc(C)cc1", "note": "(centres undefined)", "fluorescence intensity": 1940}
{"smiles": "O=C(NCc1ccco1)C1CCCN(S(=O)(=O)c2cnc[nH]2)C1", "note": "(centres undefined)", "fluorescence intensity": 5600}
{"smiles": "CCc1nc2ccc(C(=O)N(C)Cc3ccco3)cn2c1N(C)C(=O)Cc1ccccc1", "fluorescence intensity": 3670}
{"smiles": "CCc1nc2c(OCCOc3ccccc3)cccn2c1N(C)C(=O)c1cccs1", "fluorescence intensity": 3880}
{"smiles": "COc1ccc(S(=O)(=O)N2CCCC2)c(C)c1C", "fluorescence intensity": 16000}
{"smiles": "Nc1nc2c(ncn2[C@@H]2O[C@H](CNCc3ccc(OCCCN4CCOCC4)cc3)[C@@H](O)[C@H]2O)c(=O)[nH]1", "fluorescence intensity": 6030}
{"smiles": "O=C(NCc1ccco1)C1CCCN1S(=O)(=O)c1ccccc1C(F)(F)F", "note": "(centres undefined)", "fluorescence intensity": 4200}
{"smiles": "Cc1cc(OCC(=O)N2CCN(c3ncccn3)CC2)ccc1Cl", "fluorescence intensity": 4880}
{"smiles": "CC(C)NC(=O)C1(C)CCCCCN1C(=O)c1ccc(-c2ccccc2)cc1", "note": "(centres undefined)", "fluorescence intensity": 3730}
{"smiles": "Cc1oc(-c2ccccc2F)nc1CS(=O)CC(=O)NCCN1CCCCC1C", "note": "(centres undefined)", "fluorescence intensity": 5840}
{"smiles": "COC(=O)c1c(C)[nH]c(C(=O)NCCc2ccc(S(N)(=O)=O)cc2)c1C", "fluorescence intensity": 3790}
{"smiles": "Cc1ccc(-n2c(Cc3cccs3)nnc2SCC(=O)OC(C)C)cc1", "fluorescence intensity": "23800 (active)"}
{"smiles": "CC(=O)Nc1ccc(S(=O)(=O)NC2Cc3ccccc3C2)cc1", "fluorescence intensity": 4250}
{"smiles": "CC(=O)N(CC(O)CO)c1c(I)c(C(=O)NCC(O)CO)c(I)c(C(=O)NCC(O)CO)c1I", "note": "(centres undefined)", "fluorescence intensity": 5720}
{"smiles": "N#Cc1ccccc1S(=O)(=O)N1CCN(Cc2c(O)ccc3ccccc23)CC1", "fluorescence intensity": 2850}
{"smiles": "Cc1ccc(S(=O)(=O)NC2CCCCCC2)cc1", "fluorescence intensity": 3430}
{"smiles": "COc1ccc(NC(=O)CCCN2C(=O)C(c3ccccc3)Oc3cccnc32)cc1", "note": "(centres undefined)", "fluorescence intensity": 5260}
{"smiles": "O=C(NCc1ccco1)c1cc2sccc2n1Cc1ccc(F)cc1", "fluorescence intensity": "20800 (active)"}
{"smiles": "CCOc1cc(-c2nc3cc(C)ccn3c2NCC2CCCO2)ccc1O", "note": "(centres undefined)", "fluorescence intensity": 4290}
{"smiles": "Cc1ccc(S(=O)(=O)N2CCCCC2)cc1NC(=O)CCNC(=O)c1ccccc1Cl", "fluorescence intensity": 3400}
{"smiles": "Cc1csc(=O)n1CCC(=O)OCC(=O)NNC(=O)c1ccc(Br)cc1", "fluorescence intensity": 3030}
{"smiles": "CNC(=O)CN1C(=O)NC(c2ccccc2)(c2ccccc2)C1=O", "fluorescence intensity": 4630}
{"smiles": "O=C(Nc1ccc(F)cc1)Nc1nnc([C@H]2C[C@H](O)[C@@H](CO)O2)s1", "fluorescence intensity": 2870}
{"smiles": "O=Cc1c(NCCCN2CCCC2=O)c2ccccc2[nH]c1=O", "fluorescence intensity": 3940}
{"smiles": "O=C(NCCCNc1ccc([N+](=O)[O-])cc1Cl)c1ccccc1F", "fluorescence intensity": 4790}
{"smiles": "CC1(C)CC(=O)C=C(NCc2ccncc2)C1", "fluorescence intensity": "16700 (active)"}
{"smiles": "CC(=O)c1ccc(N2CCN(S(=O)(=O)c3ccc4c(c3)CC(=O)N4C)CC2)cc1", "fluorescence intensity": 4560}
{"smiles": "CSc1ccc(CNC(=O)C2(C)CCCN2C)cc1", "note": "(centres undefined)", "fluorescence intensity": 3920}
{"smiles": "Oc1ccc2nc(Cc3ccccc3)[nH]c2c1", "fluorescence intensity": 4090}
{"smiles": "CCOC(=O)C1=C(CN2CCCCCC2)NC(=O)NC1c1cccc([N+](=O)[O-])c1", "note": "(centres undefined)", "fluorescence intensity": 4620}
{"smiles": "COc1cc(N2CCCC2)c(OC)cc1/C=C(/C#N)c1cccc(Br)c1", "fluorescence intensity": "20000 (active)"}
{"smiles": "CC(C)c1ccc(NC(=O)COC(=O)c2ccc(CN3CCCC3=O)cc2)cc1", "fluorescence intensity": 3760}
{"smiles": "COc1ccccc1CCNC(=O)c1cnccn1", "fluorescence intensity": "16600 (active)"}
{"smiles": "COCCn1c(SCC(=O)Nc2cc(Cl)ccc2OC)nc2c(c1=O)SC(C)C2", "note": "(centres undefined)", "fluorescence intensity": 4110}
{"smiles": "CCOC(=O)C(C)Sc1nc2ccccc2c(=O)n1CC1CCCCC1", "note": "(centres undefined)", "fluorescence intensity": "19900 (active)"}
{"smiles": "NC(=O)c1ccc(N2CCOCC2)nc1", "fluorescence intensity": 2600}
{"smiles": "O=C(Nc1nnc([C@H]2C[C@H](O)[C@@H](CO)O2)s1)c1cccc(Cl)c1", "fluorescence intensity": 3090}
{"smiles": "CC1CCN(S(=O)(=O)c2ccc(S(=O)(=O)NCc3ccco3)cc2)CC1", "fluorescence intensity": 6420}
{"smiles": "Cc1ccnc(SCCn2c(Br)nc3c2c(=O)[nH]c(=O)n3C)n1", "fluorescence intensity": 2110}
{"smiles": "COc1cccc(CNC(=O)[C@@H]2CCCN2C(=O)[C@@H]2CCCN2C(=O)c2ccccc2)c1", "fluorescence intensity": 6440}
{"smiles": "CCCS(=O)(=O)NC(=O)C1(C)CCCN(C(=O)c2cccs2)C1", "note": "(centres undefined)", "fluorescence intensity": 3930}
{"smiles": "CCCOc1cc(C)c(S(=O)(=O)n2nnc3ccccc32)cc1C", "fluorescence intensity": "16800 (active)"}
{"smiles": "CCCC1=Nc2cc(C(=O)NCc3ccco3)ccc2Sc2ccccc21", "fluorescence intensity": 7310}
{"smiles": "Clc1ccc(C=NC23CN4CN(CN(C4)C2)C3)cc1", "fluorescence intensity": 3520}
{"smiles": "CC(=O)C1=C(O)C(=O)N(c2ccc(S(N)(=O)=O)cc2)C1c1ccccc1F", "note": "(centres undefined)", "fluorescence intensity": 2660}
{"smiles": "CCOc1ncccc1C(=O)N(C)CC(=O)Nc1ccc(F)cc1", "fluorescence intensity": 2630}
{"smiles": "CCOC(=O)c1cnn(Cc2ccccc2Cl)c1N", "fluorescence intensity": "24600 (active)"}
{"smiles": "CN(C(=O)Cn1nnc(-c2ccc(F)cc2)n1)C1CCS(=O)(=O)C1", "note": "(centres undefined)", "fluorescence intensity": 6480}
{"smiles": "O=C(c1cc2ccccc2s1)N1CCN(c2ccccn2)CC1", "fluorescence intensity": 5840}
{"smiles": "CCCCNC(=O)Nc1c(C)cc(SC#N)cc1C", "fluorescence intensity": 2550}
{"smiles": "Cc1ccccc1Cn1c(C)c(C(=O)NCc2cccc(C(F)(F)F)c2)sc1=O", "fluorescence intensity": 5450}
{"smiles": "COC(=O)c1sccc1N/N=C(\\C)c1ccc(F)c(Cl)c1", "fluorescence intensity": "22300 (active)"}
{"smiles": "COc1ccc(OC)c(NC(=O)c2cc(-c3cc(F)ccc3OCC3CCCO3)n[nH]2)c1", "note": "(centres undefined)", "fluorescence intensity": 3690}
{"smiles": "Cc1[nH]c2ccccc2c1C(=O)CN1CC(C)CC(C)C1", "note": "(centres undefined)", "fluorescence intensity": 4370}
{"smiles": "C/C(=N\\N)c1c(-c2ccccc2)c2cc(Br)ccc2[nH]c1=O", "fluorescence intensity": 3410}
{"smiles": "CS(=O)(=O)c1ccc2c(c1)SC1=NC(=O)/C(=C/c3ccco3)C(=N)N12", "fluorescence intensity": "20000 (active)"}
{"smiles": "Cc1oc2c(c1C(=O)N1CCOCC1)C(=O)c1ccccc1C2=O", "fluorescence intensity": 5580}
{"smiles": "COc1ccc2oc(=O)c(C(=O)O)cc2c1", "fluorescence intensity": "20900 (active)"}
{"smiles": "Cc1noc(C)c1S(=O)(=O)N(C)C[C@H]1OCCCC[C@@H](C)Oc2ccc(NC(=O)CCCN(C)C)cc2C(=O)N([C@H](C)CO)C[C@@H]1C", "fluorescence intensity": 3820}
{"smiles": "Cc1ccc(Nc2c(F)c(F)c(F)c(F)c2C(=O)O)c(C)c1", "fluorescence intensity": 3820}
